Dicer inh – inhibitors of human Dicer processing of pre-microRNA | Q9UPY3 | cat-ELCCA pre-miR-21 Dicer processing, chemiluminescence; hits give high values | z-score at 25 µM | 6% of 47,000 active | AID 1347074; in the data active = z-score above about 3, passing the limit was not always enough;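 also: higher signal means more uncleaved substrate so more Dicer inhibition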
Target sequence (Q9UPY3 whole entry, looked up): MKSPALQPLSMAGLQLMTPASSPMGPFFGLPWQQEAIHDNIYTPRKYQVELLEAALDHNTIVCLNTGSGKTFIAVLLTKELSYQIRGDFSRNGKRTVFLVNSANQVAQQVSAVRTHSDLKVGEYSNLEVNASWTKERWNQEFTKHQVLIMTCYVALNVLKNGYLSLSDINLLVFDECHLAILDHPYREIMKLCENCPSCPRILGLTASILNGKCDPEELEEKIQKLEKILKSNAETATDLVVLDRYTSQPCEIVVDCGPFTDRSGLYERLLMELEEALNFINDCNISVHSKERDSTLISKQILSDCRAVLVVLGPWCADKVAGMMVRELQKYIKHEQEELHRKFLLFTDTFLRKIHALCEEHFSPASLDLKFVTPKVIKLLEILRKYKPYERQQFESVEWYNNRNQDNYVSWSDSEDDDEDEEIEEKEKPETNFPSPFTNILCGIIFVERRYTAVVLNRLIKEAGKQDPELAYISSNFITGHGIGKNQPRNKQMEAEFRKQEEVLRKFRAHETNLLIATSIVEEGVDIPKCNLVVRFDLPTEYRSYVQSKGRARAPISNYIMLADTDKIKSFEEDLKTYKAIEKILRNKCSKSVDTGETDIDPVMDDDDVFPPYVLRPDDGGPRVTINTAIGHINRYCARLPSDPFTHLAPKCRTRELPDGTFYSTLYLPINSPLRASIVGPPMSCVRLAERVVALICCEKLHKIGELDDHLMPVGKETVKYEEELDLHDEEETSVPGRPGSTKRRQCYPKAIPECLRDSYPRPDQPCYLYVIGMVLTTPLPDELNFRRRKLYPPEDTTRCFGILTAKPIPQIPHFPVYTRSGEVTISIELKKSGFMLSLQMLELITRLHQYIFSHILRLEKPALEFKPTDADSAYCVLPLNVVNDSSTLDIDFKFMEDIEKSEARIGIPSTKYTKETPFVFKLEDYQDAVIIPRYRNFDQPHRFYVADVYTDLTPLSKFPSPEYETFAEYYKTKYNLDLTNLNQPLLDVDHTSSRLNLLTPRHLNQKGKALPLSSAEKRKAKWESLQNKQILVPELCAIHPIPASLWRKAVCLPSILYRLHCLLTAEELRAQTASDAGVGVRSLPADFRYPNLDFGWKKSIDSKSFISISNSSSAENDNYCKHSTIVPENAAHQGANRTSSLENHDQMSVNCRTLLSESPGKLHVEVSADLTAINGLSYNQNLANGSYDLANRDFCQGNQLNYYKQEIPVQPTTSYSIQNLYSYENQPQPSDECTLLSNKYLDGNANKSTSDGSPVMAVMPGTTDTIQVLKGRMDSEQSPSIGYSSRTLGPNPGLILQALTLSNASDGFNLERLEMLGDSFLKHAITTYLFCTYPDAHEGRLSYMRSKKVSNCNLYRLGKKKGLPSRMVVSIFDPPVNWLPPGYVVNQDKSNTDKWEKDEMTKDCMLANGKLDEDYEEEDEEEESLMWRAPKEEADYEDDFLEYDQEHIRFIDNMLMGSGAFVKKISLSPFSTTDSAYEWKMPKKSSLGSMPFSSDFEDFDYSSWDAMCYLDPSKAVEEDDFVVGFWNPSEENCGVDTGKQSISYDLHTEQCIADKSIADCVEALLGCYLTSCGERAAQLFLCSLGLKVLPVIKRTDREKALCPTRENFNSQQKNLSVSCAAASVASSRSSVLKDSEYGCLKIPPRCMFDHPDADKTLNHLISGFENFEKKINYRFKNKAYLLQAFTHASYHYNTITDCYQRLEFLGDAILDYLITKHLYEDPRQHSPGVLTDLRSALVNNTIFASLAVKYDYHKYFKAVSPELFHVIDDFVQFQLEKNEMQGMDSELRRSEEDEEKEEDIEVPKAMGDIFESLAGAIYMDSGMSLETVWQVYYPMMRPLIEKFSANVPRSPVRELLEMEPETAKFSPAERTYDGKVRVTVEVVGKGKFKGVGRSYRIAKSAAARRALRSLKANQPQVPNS
Hits are given with their value. This excerpt belongs to a sample that is enriched for hits.

For O=C1c2cccc3c(N4CCCC4)ccc(c23)C(=O)N1c1ccccc1 the results were Dicer inh inactive.
Cc1ccc(C(=O)COC(=O)c2ccc3nc(C)c(C)nc3c2)cc1 was read as Dicer inh inactive.
For CN(C(=O)c1cccs1)C1CC2C=CC1C2 (stereo not drawn) the results were Dicer inh inactive.
CC1=C(C(=O)Nc2ccc(Br)cn2)C(c2ccc(Cl)cc2)C2=C(CCCC2=O)N1 (stereo not drawn) was read as Dicer inh inactive.
Oc1ccccc1/C=N/C(/N=C/c1ccccc1O)c1ccccc1O was read as Dicer inh inactive.
Screening COc1cccc2ccc(=O)n(C)c12 returned Dicer inh inactive.
For COc1ccc(S(=O)(=O)N2CCN(C)CC2)cc1C the results were Dicer inh 4.
COC(Cn1c(SCc2ccccc2Cl)nnc1-c1ccccc1)OC was read as Dicer inh inactive.
NC(=O)c1nnn(Cc2ccccc2)c1N was read as Dicer inh inactive.
For Cc1ccc(S(=O)(=O)Nc2ccc(O)c(S(=O)(=O)c3ccc(C)cc3)c2)cc1 the results were Dicer inh 4.
Cc1c2n(c3ccccc13)C/C(=C\c1ccc(Cl)cc1Cl)C2=O was read as Dicer inh inactive.
Screening O=C(Oc1ccccc1N1CCCCC1)C1CCN(c2nccc(C(F)(F)F)n2)CC1 returned Dicer inh inactive.
Screening N#C/C(=C\c1ccc(OCc2nc(-c3ccsc3)no2)cc1)C(=O)c1cccs1 returned Dicer inh inactive.
CCOC(=O)C(=CNc1ccc(Cl)cc1C)C(=O)OCC was read as Dicer inh inactive.
CCC(=O)Nc1sc2c(c1C(=O)Nc1ccccc1Cl)CCC2 was read as Dicer inh 4.2.
`CCCCCOc1cccc(C2c3c(oc4ccccc4c3=O)C(=O)N2c2nccs2)c1` (stereo not drawn) gave Dicer inh inactive.
CSc1nnc2c(n1)OC(C)=Nc1ccc(Cl)cc1-2 was read as Dicer inh inactive.
Screening CCOC(=O)c1ccc(-n2nc(C)cc2C)cc1 returned Dicer inh inactive.
`Cn1nc(NC(=O)CC23CC4CC(CC(C4)C2)C3)c2ccccc21` gave Dicer inh inactive.
Screening COc1ccc(NC(=O)Cn2cnc([N+](=O)[O-])n2)c(OC)c1 returned Dicer inh inactive.
`CC1(C)Cc2c(c(N3CCOCC3)nc3sc(C(=O)c4ccccc4)c(N)c23)CO1` gave Dicer inh 3.2.
`O=C1c2oc3ccc(F)cc3c(=O)c2C(c2ccc(F)cc2)N1Cc1ccc2c(c1)OCO2` (stereo not drawn) gave Dicer inh inactive.
Screening O=C1/C(=C\c2cccs2)N=C(c2ccccc2)N1Cc1ccc(Cl)cc1 returned Dicer inh inactive.
Screening O=C(O)CCC(C(=O)O)N1C(=O)c2ccccc2C1=O (stereo not drawn) returned Dicer inh 3.19.
Screening CCN(CC)CC(=O)N1c2ccccc2Sc2ccccc21 returned Dicer inh inactive.
For CC1(C)Cc2c(sc3ncn4nc(-c5ccncc5)nc4c23)C(C)(C)N1 the results were Dicer inh inactive.
O=c1c2c(nc(NCCO)n1-c1ccccc1)-c1ccccc1CC21CCCC1 was read as Dicer inh 4.1.
For NC(=O)CN1C(=O)C(O)(CC(=O)c2cccs2)c2ccccc21 (stereo not drawn) the results were Dicer inh inactive.
O=C1ON=C(c2ccccc2)C1C=C1CCCC1 (stereo not drawn) was read as Dicer inh 4.2.
`CCn1cc(C(=O)O)c(=O)c2cc(F)c(N3CCN(C)CC3)cc21` gave Dicer inh inactive.
CC1=CS/C(=C(\C#N)C(=O)c2ccccc2Cl)N1c1ccccc1Cl was read as Dicer inh inactive.
Screening COC(=O)c1c(OC)ccc(N=C/C(C(C)=O)=C(\C)O)c1OC returned Dicer inh inactive.
Cc1ccc(Cl)c(OCC(O)Cn2cnc3ccccc32)c1 (stereo not drawn) was read as Dicer inh inactive.
COc1cccc2c1OC(C(C)C)N1N=C(c3ccccc3O)CC21 (stereo not drawn) was read as Dicer inh inactive.
`FC(F)(F)c1cccc(-c2noc(-c3ccc(C#Cc4ccccc4)o3)n2)c1` gave Dicer inh inactive.
CN(C)C(=O)COc1ccc2ccccc2c1 was read as Dicer inh inactive.
For CCOC(=O)COc1ccc2c(=O)c(-c3ccc(OC)c(OC)c3)c(C(F)(F)F)oc2c1 the results were Dicer inh inactive.
CCOC(=O)c1sc(SC)c(C(C)O)c1C (stereo not drawn) was read as Dicer inh 3.94.
For CCOc1ccc(N2C(=O)C3ON(c4ccccc4)C(c4cccs4)C3C2=O)cc1 (stereo not drawn) the results were Dicer inh inactive.
For CCOC(=O)Nc1cc(C(=O)OC)ccc1C(=O)OC the results were Dicer inh inactive.
Cc1ccc(N2C(=O)CC(Sc3nc4c(cc3C#N)CCC4)C2=O)cc1 (stereo not drawn) was read as Dicer inh inactive.
Cc1ccc(S(=O)(=O)N2CCN(Cc3cc(C(C)C)ccc3O)CC2)cc1 was read as Dicer inh inactive.
C=CCOC(=O)C1=C(C)NC2=C(C(=O)CC(C)(C)C2)C1c1cc(Br)c(O)c(OC)c1 (stereo not drawn) was read as Dicer inh inactive.
Screening CCOC(=O)c1c(NC(=O)CCC(=O)O)sc2c1CCCC2 returned Dicer inh inactive.
`CC1=C(C(=O)Nc2ccccn2)C(c2ccc(Br)cc2)C2=C(CC(C)(C)CC2=O)N1` (stereo not drawn) gave Dicer inh 4.1.
Screening Cc1cc(C)c(S(=O)(=O)N2CCCN(S(=O)(=O)c3cc(C)c(C)cc3C)CC2)cc1C returned Dicer inh inactive.
O=C(CSc1ncccn1)Nc1cccc2nsnc12 was read as Dicer inh inactive.
For COc1ccc(N2CCN(c3nc(C)c4c(n3)CCCC4=O)CC2)cc1 the results were Dicer inh inactive.
COc1cc2nc(-c3ccc(C)c(C)c3)oc(=O)c2cc1OC was read as Dicer inh inactive.
c1csc(CNc2nc3ccccc3n2CCN2CCCCC2)c1 was read as Dicer inh inactive.
COc1ccc(C(Nc2ccccn2)c2ccc3ccc(C)nc3c2O)cc1OC (stereo not drawn) was read as Dicer inh inactive.
Screening Cc1cccc(C)c1NC(=O)NCc1ccccc1 returned Dicer inh inactive.
`CCOC(=O)/N=C(/c1ccc(Cl)cc1)c1cc2ccccc2cn1` gave Dicer inh inactive.
`CCC(CC)c1nc2cc(OC)c(OC)cc2c(=O)o1` gave Dicer inh inactive.
Screening COc1ccc(N=C(N)N=C(N)N)cc1 returned Dicer inh 6.3.
COc1ccc(C2=NN(C(=O)CCCC(=O)O)C(c3ccc(Cl)cc3)C2)cc1OC (stereo not drawn) was read as Dicer inh inactive.
`CCSCCOC(=O)C1=C(C)NC2=C(C(=O)CC(C)(C)C2)C1c1ccc(CC)cc1` (stereo not drawn) gave Dicer inh inactive.
For CN(C)c1scc(-c2ccccc2)c1C#N the results were Dicer inh 15.
`COc1ccc(C2C(C#N)=C(C)NC3=C2C(=O)CCC3)cc1OC` (stereo not drawn) gave Dicer inh inactive.
`CCCC(=O)c1cc2cc([N+](=O)[O-])ccc2oc1=O` gave Dicer inh inactive.
COc1ccc(-c2nc(CS(=O)(=O)c3ccsc3)no2)cc1OC was read as Dicer inh inactive.
Screening Cc1[nH][nH]c(=O)c1C(c1c(C)[nH][nH]c1=O)c1cn(Cc2ccccc2)c2ccccc12 returned Dicer inh inactive.
`O=c1oc(/C=C/c2ccccc2)nc2sc3c(c12)CCC3` gave Dicer inh 4.85.
Screening Cc1ccc(NC(=O)C(F)(F)F)c(C(=O)O)c1 returned Dicer inh inactive.
CNS(=O)(=O)c1ccc2c(c1)Cc1cc(S(=O)(=O)NC)ccc1-2 was read as Dicer inh inactive.
Screening COc1ccc(C2=NN(C(=O)CCCC(=O)O)C(c3ccc(F)cc3)C2)cc1OC (stereo not drawn) returned Dicer inh 3.8.

Screening data from PubChem.
